# Results filed as inconclusive are left out. Values without a mark were called inactive. Calls of active or inactive are those of the source. Calls follow the shape of the dose curve; as a rule, active = well fitted cell-killing curve with a large enough effect in the repeat runs; inconclusive = weak or mixed curves, or effect the other way; inactive = flat fitted curve, though single readings scatter.
# Assay: cAMP Responsive Elements (CRE) small molecule antagonists, cell-based qHTS assay: qHTS cell viability counter screen (AID 2060913); also: nearly all actives have a fitted effect of over 40% in size
# Conditions: CRE-bla HEK293T viability, CellTiter-Glo luminescence, 5 h; series mostly up to 92.4 µM; viability change, negative = cytotoxic: at the top concentration
# Procedure, shortened: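 Steps: cells plated and held 18 hrs at 37 C/5% CO2; compounds and NKH477 (0.25 uM final) added; 3 hrs incubation; reporter substrate read; CellTiter-Glo added to measure cytotoxicity by luminescence.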
# % is scaled to controls: 0 for no effect and ±100 for the full control effect; potency is read from the fitted curve at half-maximal effect.
Structure (SMILES),"viability change, negative = cytotoxic",Potency
O=C(OC1CCCCC1)c1ccccc1C(=O)OC1CCCCC1,-17%,–
CN(C)C(=S)[S-].CN(C)C(=S)[S-].[Cu+2],–,13.2 µM (active)
O=C1C2(Cl)C3(Cl)C4(Cl)C(Cl)(Cl)C5(Cl)C3(Cl)C1(Cl)C5(Cl)C24Cl (centres undefined),–,60.1 µM (active)
ClC1=C(Cl)[C@]2(Cl)[C@@H]3[C@H]4C[C@H]([C@@H]5O[C@H]45)[C@@H]3[C@@]1(Cl)C2(Cl)Cl,-11.9%,–
O=[N+]([O-])c1cc(Cl)ccc1Cl,7.65%,–
CCC1CCC(=O)O1 (centres undefined),0.299%,–
CC1COC2(c3ccccc3Cl)c3cc(Cl)ccc3NC(=O)CN12 (centres undefined),3.64% [at 42.5 µM],–
Oc1ccc(C(c2ccc(O)cc2)(C(F)(F)F)C(F)(F)F)cc1,-2.87%,–
CC(C)Br,-7.96%,–
Cc1cc(Cl)ccc1OC(C)C(=O)O (centres undefined),–,inactive
CO[C@@H]1[C@H](OC(=O)NC(=O)CCl)CC[C@]2(CO2)[C@H]1[C@@]1(C)O[C@@H]1CC=C(C)C,9.39% [at 18.9 µM],–
COc1cccc2c1C(=O)c1c(O)c3c(c(O)c1C2=O)C[C@@](O)(C(=O)CO)CC3OC1CC(N2CCOC(OC)C2)C(O)C(C)O1 (some centres undefined),10.2% [at 42.5 µM],–
[Cl-].[Cl-].[Cl-].[Fe+3],–,inactive
CN1CC[C@]23c4c5ccc(O)c4O[C@H]2[C@@H](O)C=C[C@H]3[C@H]1C5,4.75%,–
O=C(C(Cl)(Cl)Cl)C(Cl)(Cl)Cl,3.06%,–
Cc1ccc2c(c1N)C(=O)c1ccccc1C2=O,–,inactive
CCC(C)c1cc(C(C)(C)C)cc(-n2nc3ccccc3n2)c1O (centres undefined),-12.2% [at 42.5 µM],–
CC1C=[C-]C=C1.[C-]#[O+].[C-]#[O+].[C-]#[O+].[Mn],–,inactive
CCSC(C)CC1CC(=O)C(/C(CC)=N/OC/C=C/Cl)=C(O)C1 (centres undefined),1.26% [at 42.5 µM],–
CC(C)(C)OC(=O)c1ncn2c1[C@@H]1CCCN1C(=O)c1c(Br)cccc1-2,0.159% [at 42.5 µM],–

Structure (SMILES),"viability change, negative = cytotoxic",Potency
NS(=O)(=O)C(F)(F)C(F)(F)C(F)(F)C(F)(F)C(F)(F)C(F)(F)C(F)(F)C(F)(F)F,-4.78%,–
N#CCNCC#N,5.26%,–
Nc1c(Cl)c(Cl)c(Cl)c(Cl)c1Cl,-4.03%,–
Cc1c(Cl)c(=O)oc2cc(OP(=O)(OCCCl)OCCCl)ccc12,-0.131% [at 42.5 µM],–
Nc1n[nH]c(N)n1,2.01%,–
CCOc1ccc(C(C)(C)COCc2cccc(Oc3ccccc3)c2)cc1,2.93%,–
O=C(NC(=O)c1ccccc1Cl)Nc1ccc(OC(F)(F)F)cc1,2.92%,–
O=[N+]([O-])c1cc([N+](=O)[O-])c2ccccc2c1,0.77%,–
O=c1c2ccccc2c(=O)c2c1cc(Cl)c1[nH]c3c([nH]c12)c(Cl)cc1c(=O)c2ccccc2c(=O)c13,1.78%,–
O=C(O)c1cc(Cl)ccc1Cl,6.42%,–
Cc1ccc(N)cc1Cl,–,inactive
ClCCOCOCCCl,13.2%,–
Fc1cc(Br)ccc1CBr,-4.96% [at 42.5 µM],–
COc1cc(OC)c(OC)cc1C=O,4.09%,–
CC(C)[N+](C)(CCC(C(N)=O)(c1ccccc1)c1ccccc1)C(C)C,-2.13% [at 42.5 µM],–
Nc1ccc(N=Nc2ccc(-c3ccc(N=Nc4c(S(=O)(=O)O)cc5cc(S(=O)(=O)O)c(N=Nc6ccccc6)c(O)c5c4N)cc3)cc2)c(N)c1,4.74% [at 42.5 µM],–
CN(C)C(=O)Oc1cc(OC(=O)N(C)C)cc(C(O)CNC(C)(C)C)c1 (centres undefined),3.61% [at 42.5 µM],–
CCCSP(=S)(OCC)Oc1ccc(SC)cc1 (centres undefined),-10.1%,–
CO/C=C(/C(=O)OC)c1ccccc1Oc1cc(Oc2ccccc2C#N)ncn1,–,65.2 µM (active)

# Reference: PubChem BioAssay (Tox21)
